Measurements: PubChem BioAssay AID602342 (Broad Institute, 2012)
Among all 340,000 compounds or so, about 1,000 (0.29%) were called active.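 How the source made its calls: active means mean replicate activation score at least 90 and every replicate individually at or above 90; inconclusive means only one of the two criteria met; inactive means neither criterion met.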 For the sample, actives were picked, then their nearest neighbours and some compounds at random.

Experiment: compounds raising miR-122 luciferase sensor output – cell-based, single point, plate reader, miR-122 inhibitor project, primary screen (AID 602342);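 further: higher luciferase means less miR-122 activity so hits act as miR-122 inhibitors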
Settings: Huh7 miR-122 Renilla luciferase sensor, 48 h, hits give high values, neutral wells = 0, positive control = 100

## COc1ccc(C(=O)N2C[C@@H]3[C@H](c4ccccc42)[C@H](CO)N3Cc2ccc3c(c2)OCO3)cc1
At 16.7 µM unless noted
  activation (reporter increase): 247% (active)

## COc1ccccc1NC(=O)N1C[C@H]2[C@@H](c3ccccc31)[C@H](CO)N2Cc1ccc2c(c1)OCO2
At 16.7 µM unless noted
  activation (reporter increase): 28.6% (inactive)

## COc1cccc(CN2[C@H](CO)[C@@H]3c4ccccc4N(C(=O)c4ccncc4)C[C@@H]32)c1
At 16.7 µM unless noted
  activation (reporter increase): 46.9% (inactive)

## O=C(c1ccncc1)N1C[C@H]2[C@@H](c3ccccc31)[C@H](CO)N2C(=O)c1ccccn1
At 16.7 µM unless noted
  activation (reporter increase): -28.6% (inactive)

## C/C=C/c1ccc([C@H]2[C@@H](CO)N(S(C)(=O)=O)[C@@H]2CN(C)C(=O)CC)cc1
At 16.7 µM unless noted
  activation (reporter increase): 6.25% (inactive)

## CN1C(=O)c2cc(NS(=O)(=O)c3ccc(Cl)cc3)ccc2OC[C@@H]2O[C@H](CC(=O)O)CC[C@@H]21
At 16.7 µM unless noted
  activation (reporter increase): 5.56% (inactive)

## O=C(Nc1ccc2c(c1)[C@H]1C[C@@H](CC(=O)N3CCc4ccccc4C3)O[C@H](CO)[C@H]1O2)Nc1ccccc1F
At 16.7 µM unless noted
  activation (reporter increase): -7.95% (inactive)

## CO[C@@H]1CN(C)C(=O)c2ccc(NS(=O)(=O)c3ccc(Cl)cc3)cc2OC[C@@H](C)N(C)C[C@H]1C
At 16.7 µM unless noted
  activation (reporter increase): -8.17% (inactive)

## C=CCNC(=O)c1ccccc1NC(=O)c1ccc(Cl)c(S(=O)(=O)Nc2cccc(C)c2C)c1
At 16.7 µM unless noted
  activation (reporter increase): 155% [at 12.5 µM] (active)

## COC(=O)c1ccc(C(=O)Nc2cc(Cl)ccc2Cl)cc1NC(=O)c1ccccc1C
At 16.7 µM unless noted
  activation (reporter increase): -1.04% [at 12.5 µM] (inactive)

## Cc1ccc(C(=O)Nc2ccccc2C(=O)NC2CCCCC2)cc1S(=O)(=O)N1CCOCC1
At 16.7 µM unless noted
  activation (reporter increase): -2.85% [at 12.5 µM] (inactive)

## CCC(=O)N(C)C[C@@H]1Oc2ncc(C#C[C@H](C)O)cc2C(=O)N([C@@H](C)CO)C[C@@H]1C
At 16.7 µM unless noted
  activation (reporter increase): 1.39% (inactive)

## Cc1ccccc1S(=O)(=O)N1C[C@H](O)COC[C@H]2O[C@H](CC(=O)N3CCCCC3)CC[C@@H]21
At 16.7 µM unless noted
  activation (reporter increase): 8.99% (inactive)

## COc1ccc(CNS(=O)(=O)c2ccc(-c3cnc(C4CC4)o3)cc2)cc1
At 16.7 µM unless noted
  activation (reporter increase): -3.38% [at 12.5 µM] (inactive)

## Cc1cccc(CNS(=O)(=O)c2ccc(-c3cnc(C4CC4)o3)cc2)c1
At 16.7 µM unless noted
  activation (reporter increase): 3.02% [at 12.5 µM] (inactive)

## Cc1cccc(NS(=O)(=O)c2ccc(-c3cnc(C4CC4)o3)cc2)c1
At 16.7 µM unless noted
  activation (reporter increase): 186% [at 12.5 µM] (active)

## C[C@@H]1CN([C@H](C)CO)C(=O)c2cccc(NS(=O)(=O)c3ccc(F)cc3)c2O[C@H]1CN(C)Cc1ccc(Oc2ccccc2)cc1
At 16.7 µM unless noted
  activation (reporter increase): 3.49% (inactive)

## O=C(NC1CCCC1)[C@H]1[C@H](CO)[C@H]2Cn3c(ccc(-c4ccccc4)c3=O)[C@H]2N1CCc1ccccc1
At 16.7 µM unless noted
  activation (reporter increase): -0.306% (inactive)

## C[C@H](CO)N1C[C@H](C)[C@H](CN(C)C(=O)Nc2ccccc2C(F)(F)F)OCc2cn(nn2)CCCC1=O
At 16.7 µM unless noted
  activation (reporter increase): -4.03% (inactive)

## N=c1n(Cc2ccc(Cl)cc2)c2ccccc2n1CC(O)c1ccco1 (configuration not stated)
At 16.7 µM unless noted
  activation (reporter increase): 262% [at 12.5 µM] (active)

## Cn1c(=N)n(CC(O)c2cccs2)c2ccccc21 (configuration not stated)
At 16.7 µM unless noted
  activation (reporter increase): -2.61% [at 12.5 µM] (inactive)

## C[C@H](CO)N1C[C@H](C)[C@@H](CN(C)C(=O)Nc2ccc3c(c2)OCO3)OCCCC[C@H](C)Oc2ccc(NC(=O)Nc3ccc(F)cc3)cc2C1=O
At 16.7 µM unless noted
  activation (reporter increase): -4.3% (inactive)

## Cc1noc(C)c1S(=O)(=O)N(C)C[C@@H]1OCCCC[C@H](C)Oc2ccc(NC(=O)Nc3ccc4c(c3)OCO4)cc2C(=O)N([C@H](C)CO)C[C@H]1C
At 16.7 µM unless noted
  activation (reporter increase): -8.18% (inactive)

## O=C(Nc1ccccc1)[C@@H]1[C@@H](CO)[C@@H]2Cn3c(cccc3=O)[C@@H]2N1C(=O)C1CC1
At 16.7 µM unless noted
  activation (reporter increase): -0.104% (inactive)

## C[C@@H]1CN([C@H](C)CO)C(=O)c2cc(NC(=O)c3ccccc3)ccc2O[C@@H](C)CCCCO[C@H]1CN(C)C(=O)c1ccncc1
At 16.7 µM unless noted
  activation (reporter increase): -8.54% (inactive)

## C[C@H](CO)N1C[C@H](C)[C@@H](CN(C)S(=O)(=O)c2ccc(F)cc2)Oc2ccc(NC(=O)CCC(F)(F)F)cc2C1=O
At 12.5 µM
  activation (reporter increase): 1.48% (inactive)
At 16.7 µM
  activation (reporter increase): -2.79% (inactive)

## Cc1ccc(S(=O)(=O)Nc2ccc3c(c2)CC(=O)N([C@@H](C)CO)C[C@H](C)[C@H](CN(C)Cc2ccc(C(=O)Nc4ccccc4N)cc2)O3)cc1
At 16.7 µM unless noted
  activation (reporter increase): 252% (active)

## COc1ccc(S(=O)(=O)N(C)C[C@@H]2Oc3ccc(NC(=O)CCC(F)(F)F)cc3C(=O)N([C@@H](C)CO)C[C@H]2C)cc1
At 16.7 µM unless noted
  activation (reporter increase): -0.455% (inactive)

## Cc1ccc(S(=O)(=O)N(C)C[C@H]2Oc3ccc(NC(=O)CCC(F)(F)F)cc3C(=O)N([C@@H](C)CO)C[C@H]2C)cc1
At 16.7 µM unless noted
  activation (reporter increase): 99.9% (active)

## C[C@H]1CN([C@@H](C)CO)C(=O)Cc2cc(NS(=O)(=O)c3ccccc3)ccc2O[C@H]1CN(C)Cc1ccc(C(=O)Nc2ccccc2N)cc1
At 16.7 µM unless noted
  activation (reporter increase): 71.5% (inactive)

## C[C@H]1CN([C@@H](C)CO)C(=O)Cc2cc(NS(=O)(=O)c3ccccc3)ccc2O[C@@H]1CN(C)Cc1ccc(C(=O)Nc2ccccc2N)cc1
At 16.7 µM unless noted
  activation (reporter increase): -6.43% (inactive)

## COCC(=O)Nc1ccc2c(c1)C(=O)N(C)[C@H]1CC[C@H](CC(=O)Nc3ccccc3)O[C@H]1CO2
At 16.7 µM unless noted
  activation (reporter increase): 1.21% (inactive)

## NCC[C@@H]1CC[C@@H](NC(=O)C2CCCC2)[C@H](CO)O1
At 16.7 µM unless noted
  activation (reporter increase): -3.47% (inactive)

## CC(C)C#Cc1ccc([C@@H]2[C@@H](CO)N3CCCCN(C(=O)c4ccc5c(c4)OCO5)C[C@H]23)cc1
At 16.7 µM unless noted
  activation (reporter increase): -24% (inactive)

## Cc1c(-c2ccccc2)cn2c1-c1ccc(C)n1CC2
At 16.7 µM unless noted
  activation (reporter increase): 248% [at 12.5 µM] (active)

## C[C@H]1CCCCO[C@H](CN(C)S(=O)(=O)c2cn(C)cn2)[C@@H](C)CN([C@@H](C)CO)C(=O)c2cc(NC(=O)C3CCCCC3)ccc2O1
At 16.7 µM unless noted
  activation (reporter increase): 1.57% (inactive)

## CCCNC(=O)N(C)C[C@@H]1Oc2ncc(C#CC(C)C)cc2C(=O)N([C@H](C)CO)C[C@H]1C
At 16.7 µM unless noted
  activation (reporter increase): -5.52% (inactive)

## CN1c2ccc(-c3ccccc3)cc2[C@H]2[C@H](CCN2C(=O)c2ccc3c(c2)OCO3)[C@H]1CO
At 16.7 µM unless noted
  activation (reporter increase): 72.9% (inactive)

## CC(C)CNS(=O)(=O)c1ccc(C(=O)Nc2ccc3c(c2)OCO3)cc1
At 16.7 µM unless noted
  activation (reporter increase): 39.9% [at 12.5 µM] (inactive)

## O=C(COc1ccc(Cl)cc1)Nc1ccc2c(c1)OCO2
At 16.7 µM unless noted
  activation (reporter increase): -4.55% [at 12.5 µM] (inactive)

## CC(C)CNS(=O)(=O)c1ccc(OCC(=O)Nc2ccc3c(c2)OCO3)c(Cl)c1
At 16.7 µM unless noted
  activation (reporter increase): 303% [at 12.5 µM] (active)
